Mcl1 Bid PPI: Mcl-1/Bid interaction inhibition; TR-FRET Mcl-1/Bid-Dy647 peptide binding, 1536-well; inhibition, % at 21.7 µM; 0.97% of 220,000 active;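 active means compounds that cut the binding signal by more than half at the single screening dose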;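 further: His-tagged Mcl-1 with europium anti-His antibody binding Bid BH3 peptide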
Pf gametocyte: kills late stage P. falciparum gametocytes | P. falciparum stage V gametocytes, ATP luminescence, 24 h | inhibition, % at 10.9 µM | 0.065% of 150,000 active | AID 743093;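 active means inhibition above the mean plus 3 SD of compounds within the control limits, set per campaign, cut at about 38% in these data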
Bim-Mcl-1: inhibitors of Bim-Mcl-1 interaction, human | Bead-based flow cytometry, Bim peptide-Mcl-1 binding | inhibition, % at 10 µM | 0.1% of 190,000 active | AID 1009; in the data active means inhibition above about 40%
14-3-3 Bad inh: disrupts binding of bovine 14-3-3 zeta to phospho-Bad peptide | TR-FRET 14-3-3zeta/Dy647-pBad peptide displacement, 1 h | 0.71% of 220,000 active | AID 781 | inhibition, % at 21.7 µM;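 active means inhibition above about 70%, limit read from the data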
Target sequence (P63103 whole entry, looked up): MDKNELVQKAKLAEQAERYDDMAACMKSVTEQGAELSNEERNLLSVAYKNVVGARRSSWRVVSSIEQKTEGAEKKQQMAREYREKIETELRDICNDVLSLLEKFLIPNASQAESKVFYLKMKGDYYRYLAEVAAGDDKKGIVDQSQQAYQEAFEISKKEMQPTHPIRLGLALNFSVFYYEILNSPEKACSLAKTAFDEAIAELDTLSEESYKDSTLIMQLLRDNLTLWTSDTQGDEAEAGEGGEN
Mcl1 Noxa PPI: Mcl-1/Noxa interaction inhibition; Q07820; TR-FRET Mcl-1/Noxa peptide binding, 2 h; inhibition, % at 21.7 µM; 1.5% of 220,000 active; AID 1022;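 active means compounds that cut the protein-peptide binding signal by more than 50% relative to plate controls in a single-dose test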;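 further: His-tagged Mcl-1 with rhodamine Noxa BH3 peptide and terbium anti-His antibody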
eIF4E-4G inh: eIF4E/eIF4G interaction inhibition in translation initiation | P63073+Q04637 | TR-FRET eIF4E-eIF4GI(517-606) binding, 2 h | inhibition, % at 21.7 µM | 0.37% of 220,000 active | AID 782;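 active means inhibition above about 30%, limit read from the data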
Of the large screens only hits and unclear results are named; the others gave an inactive call; [ ] = remark or other dose. Most compounds without a hit are left out; they make up all but 2.7% or so of the library.

CCN1CCN(C(c2cc(OC)ccc2OC)c2nnnn2Cc2ccccc2)CC1 (configuration not stated)	14-3-3 Bad inh 79.3
O=c1c2cnn(-c3ccccc3)c2nc(-c2ccco2)n1-c1ccccc1	Mcl1 Bid PPI 58.4
CCOc1ccc(CNS(=O)(=O)c2cccs2)cc1OCC	none (no result: Mcl1 Bid PPI, Bim-Mcl-1, 14-3-3 Bad inh, Mcl1 Noxa PPI, eIF4E-4G inh)
CC(=O)N(Cc1ccccc1)c1nc(-c2ccccc2)cs1	none
O=C(Nc1ccc(N2C(=O)C3CCCCC3C2=O)cc1Cl)c1cccs1 (configuration not stated)	none
O=[N+]([O-])c1ccc(-c2cc(-c3ccc(Cl)cc3)n[nH]2)cc1	Mcl1 Noxa PPI 81.3 (no result: Pf gametocyte)
C#CCOCCOCCOCCNc1nc(N2CCOCC2)nc(N2CCN(C(=O)[C@H]([C@@H](C)CC)n3cc([C@@H](N)CC(C)C)nn3)CC2)n1	none
CCOc1ccc(N2C(=O)CC(N(CCc3ccc(OC)cc3)C(=O)c3cccc(F)c3)C2=O)cc1 (configuration not stated)	none
CCOC(=O)c1ccc(Nc2ncnc3ccccc23)cc1	none
NC(=O)CC[C@@H]1NC(=O)[C@H](CO)NC(=O)c2cc([N+](=O)[O-])cc(I)c2NCCC[C@@H](C(N)=O)NC(=O)[C@H](Cc2ccc(O)cc2)NC1=O	Mcl1 Noxa PPI 61.6
N=c1c2c3c(sc2ncn1Nc1ccccc1)CCC3	none (no result: Bim-Mcl-1)
CC(C)CC(NS(=O)(=O)c1cc(C(=O)O)ccc1Cl)C(=O)O (configuration not stated)	none
C/C(=N\Nc1nc2c(s1)CCCC2)c1ccccc1	14-3-3 Bad inh 80[fluorescence artefact?] (no result: Pf gametocyte)
CNC(=S)Nc1sc2c(c1C(=O)OC)CCC2	Mcl1 Noxa PPI 75.0
CCOC(=O)C1CCN(C(=O)CN(c2ccc3c(c2)OCO3)S(C)(=O)=O)CC1	none
COc1ccc([N+](=O)[O-])cc1NC(=O)Cc1noc2ccccc12	none
Cc1ccc(NC(=O)CN2C(=O)S/C(=C/c3ccc(-c4cc(C(=O)O)ccc4C)o3)C2=O)cc1C	Mcl1 Bid PPI 93.5, 14-3-3 Bad inh 76.5[fluorescence artefact?], Mcl1 Noxa PPI 84.3, eIF4E-4G inh 40.0
Nc1ccc(-c2nc3cc([N+](=O)[O-])ccc3o2)cc1	Mcl1 Noxa PPI 79.7 (no result: Bim-Mcl-1)
CN(C)S(=O)(=O)c1cccc(C(=O)OCC(=O)c2ccc3c(c2)NC(=O)CO3)c1	Bim-Mcl-1 89
CC1=C(C(=O)Nc2ccc(Cl)cc2)C(c2ccncc2)C(C#N)=C(SCC(N)=O)N1 (configuration not stated)	none
O=C(c1cnn2c(C(F)(F)F)cc(-c3ccco3)nc12)N1CCCCCC1	none
COc1cc(/C=N\NC(=O)C2CC3C=CC2C3)ccc1O (configuration not stated)	none
O=C(NC(NC1CCS(=O)(=O)C1)C(=O)c1cccs1)c1ccccc1 (configuration not stated)	none (no result: Pf gametocyte)
O=C(NC(=S)Nc1nc2c(s1)CSc1ccccc1-2)c1ccccc1	Mcl1 Noxa PPI 73
Cc1cc(=O)[nH]c(SCC(=O)c2ccc3c(c2)NC(=O)CO3)n1	Mcl1 Bid PPI 97 (no result: Bim-Mcl-1)
O=c1ccc(Cc2ccccn2)n[nH]1	none (no result: Pf gametocyte)
Cc1cc(CNC(=O)COc2ccc(F)cc2Cl)cc(C)c1O	none
Cc1ccc2[nH]c3nc(N/N=C/c4cccc(O)c4)nnc3c2c1	none (no result: Mcl1 Bid PPI, Bim-Mcl-1, 14-3-3 Bad inh, Mcl1 Noxa PPI, eIF4E-4G inh)
COc1ccc(NC(=O)NCCCN2CCN(c3ccccc3F)CC2)cc1	Mcl1 Noxa PPI 56 (no result: Bim-Mcl-1)
Oc1ccc(/C=N/Nc2ccnc3cc(Cl)ccc23)cc1O	Mcl1 Noxa PPI 95 (no result: Bim-Mcl-1)
O=C1CC(c2ccco2)CC(O)=C1C=NCCN1CCN(C(=S)Nc2ccccc2)CC1 (configuration not stated)	Mcl1 Noxa PPI 51.4 (no result: Bim-Mcl-1)
CNc1ccc(Br)cc(C(=O)/C=C/c2ccc(OC)cc2)c1=O	Mcl1 Noxa PPI 63
CCOC(=O)c1c(NC(=O)c2ccccc2N(C)S(=O)(=O)c2ccccc2)sc2c1CCCC2	Bim-Mcl-1 53.0
O=C(NC1CCCCCCC1)C1CCN(S(=O)(=O)N2CCCC2)CC1	eIF4E-4G inh 58 (no result: Pf gametocyte)
O=C(Cc1cccs1)N1CCN(S(=O)(=O)c2ccccc2)CC1	Mcl1 Bid PPI 97 (no result: Pf gametocyte)
CC(=O)N1c2ccccc2C2(O)N=C(C)SC12 (configuration not stated)	Mcl1 Noxa PPI 55 (no result: Pf gametocyte)
C#CCn1cc(C=C2C(=O)c3ccccc3C2=O)c2ccccc21	Mcl1 Noxa PPI 55
O=[N+]([O-])c1cccc2c3c([nH]c12)CCCC3	none (no result: Bim-Mcl-1)
COC(=O)c1c(NC(=O)c2cnccn2)sc2c1CCC2	Mcl1 Bid PPI 96.7 (no result: Pf gametocyte)

Source: PubChem
